Source: PubChem
Only some compounds are listed: those with a hit (about 3.5% of all), similar ones and a draw of the others.
TEAD-YAP inh – TEAD-YAP interaction inhibition, primary screen, TEAD-YAP interaction inhibitor project, luminescence, HEK-TIYL cells. TEAD-Gal4/YAP UAS-luciferase luminescence. inhibition, % at 9.12 µM. 1.4% of 640,000 active. AID 1259422, 2018; in the data active = inhibition above about 32%;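 also: 0% = median of test compound wells and 100% = reference inhibitor wells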
GPR151 ag – activators of human GPR151, primary screen, cell-based, PathHunter beta-arrestin, luminescence | PathHunter beta-arrestin GPR151 cells | activation, % at 11.2 µM | 1% of 650,000 active | AID 1508602, 2020; in the data active = activation above about 4.9%;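 also: 0% = median of compound wells and 100% = cells with positive control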
FBW7 act – FBW7 E3 ligase activators, primary screen, biochemical, AlphaScreen, human; F-box/WD repeat-containing protein 7 (Homo sapiens), Q969H0; AlphaScreen FBW7–phospho-cyclin E peptide binding, activator screen; normalized activity (activation), % at 26.1 µM; 0.13% of 650,000 active; AID 1259310, 2017; in the data active = normalized activity above about 1.9%;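 also: purified mutant Fbw7 with reduced substrate affinity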
Target sequence (Q969H0 whole entry, looked up): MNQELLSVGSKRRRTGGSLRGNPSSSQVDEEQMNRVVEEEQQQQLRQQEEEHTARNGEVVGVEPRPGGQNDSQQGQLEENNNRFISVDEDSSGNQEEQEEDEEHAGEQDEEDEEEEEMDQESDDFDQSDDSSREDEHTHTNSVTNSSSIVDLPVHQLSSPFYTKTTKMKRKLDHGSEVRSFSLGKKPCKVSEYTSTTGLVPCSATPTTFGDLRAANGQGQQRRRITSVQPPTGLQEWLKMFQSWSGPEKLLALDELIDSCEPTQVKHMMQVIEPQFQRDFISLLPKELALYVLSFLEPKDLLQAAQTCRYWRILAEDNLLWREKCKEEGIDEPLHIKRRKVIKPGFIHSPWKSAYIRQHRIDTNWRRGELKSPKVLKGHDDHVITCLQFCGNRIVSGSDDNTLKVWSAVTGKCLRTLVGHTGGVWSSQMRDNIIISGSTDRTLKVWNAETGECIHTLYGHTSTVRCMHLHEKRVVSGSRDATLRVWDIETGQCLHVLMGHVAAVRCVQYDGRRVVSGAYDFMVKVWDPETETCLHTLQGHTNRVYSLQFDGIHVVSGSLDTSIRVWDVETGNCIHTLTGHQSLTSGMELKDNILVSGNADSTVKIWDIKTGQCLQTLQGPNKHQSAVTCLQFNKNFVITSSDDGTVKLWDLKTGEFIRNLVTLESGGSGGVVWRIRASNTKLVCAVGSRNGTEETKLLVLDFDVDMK
MITF inh – MITF inhibitors, primary screen, biochemical, AlphaScreen, human. AlphaScreen MITF homodimerization, bead proximity signal. inhibition, % at 2.6 µM. 0.91% of 650,000 active. AID 1259374, 2018; in the data active = inhibition above about 50%;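 also: 0% = vehicle wells with protein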
GPR151 conf act – GPR151 activators, triplicate retest, confirmation, cell-based, PathHunter beta-arrestin, luminescence; GPR151 PathHunter beta-arrestin cells, 90 min; % of EA-reagent control over plate median; 6,700 tested, under 10 active; AID 1508609, 2020; activation, % at 11.2 µM; shares compounds with GPR151 ag;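 active = mean percent activation across replicates above the confirmation screen cutoff of 4.91%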
GPR119 counter – GPR119 activators in beta-arrestin cells, counter-screen for GPR151 activator project, cell-based, PathHunter beta-arrestin, luminescence, triplicate. activation, % at 11.2 µM. 90 min; 0 = compound-well median, 100 = enzyme-acceptor control. AID 1508611, 2020. 0.3% of 6,700 active. shares compounds with GPR151 ag;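 active = mean percent activation in the counterscreen above 29.09%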;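 also: counterscreen on off-target GPR119 to flag nonselective hits from the GPR151 activator screen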
An asterisk follows results filed as active; ! = a repeat was not active.

What do the screens show for `CCOc1ccc(S(=O)(=O)NC2CCCCC2)cc1`?
TEAD-YAP inh: 3.8; GPR151 ag: 5.3*; FBW7 act: 0.2; MITF inh: 12.4; GPR151 conf act: -0.8; GPR119 counter: -5.7

Results for COc1cc(NC(=O)c2ccc3nc(-c4cccc(C(C)=O)c4)sc3c2)cc(OC)c1OC ?
TEAD-YAP inh: -27.1; GPR151 ag: 13.2*; FBW7 act: 0.1; MITF inh: 7.1; GPR151 conf act: 0.6; GPR119 counter: 2.0

How did COc1ccc2c(CNC3CCCC(C)C3C)c(C(=O)O)n(Cc3ccc(C)cc3)c2c1 (stereo not given) do in these assays?
TEAD-YAP inh: 10.8; GPR151 ag: 4.9*; FBW7 act: 0.2; MITF inh: 9.6; GPR151 conf act: -0.1; GPR119 counter: -0.1

What do the screens show for `Cc1ccc(NC(=O)c2cnccn2)c(Br)c1`?
TEAD-YAP inh: -37.5; GPR151 ag: 6.4*; FBW7 act: 0.1; MITF inh: 6.4; GPR151 conf act: -1.3; GPR119 counter: -12.1

Results for COCCN1CC(CNC(=O)c2cc(COc3ccc(F)cc3Cl)on2)CC1=O (stereo not given) ?
TEAD-YAP inh: 1.8; GPR151 ag: 9.8*; FBW7 act: 0.0; MITF inh: 6.7; GPR151 conf act: -1.2; GPR119 counter: -9.5

What do the screens show for `COc1cc(-c2cc(NC(=O)c3noc4c3COc3ccccc3-4)on2)cc(OC)c1OC`?
TEAD-YAP inh: 2.1; GPR151 ag: -0.6; FBW7 act: -0.1; MITF inh: 0.7

How did C/C(=N\NC(=O)C1COc2ccccc2O1)c1ccccc1 (stereo not given) do in these assays?
TEAD-YAP inh: 25.4; GPR151 ag: -1.6; FBW7 act: 0.5; MITF inh: 1.2

How did CCCCC(=O)N1CC(=O)Nc2ccc(Br)cc2C1c1ccccc1 (stereo not given) do in these assays?
TEAD-YAP inh: -1.3; GPR151 ag: 1.7; FBW7 act: 0.0; MITF inh: -1.9

What do the screens show for `CC(=O)Nc1ccc(NC(=O)c2ccc3nc(-c4cccc(C(C)=O)c4)sc3c2)cc1`?
TEAD-YAP inh: 1.2; GPR151 ag: -0.9; FBW7 act: 0.0; MITF inh: -16.8

Results for CCCCc1ccc(NS(=O)(=O)c2ccc3c(c2)OCCO3)cc1 ?
TEAD-YAP inh: 9.8; GPR151 ag: 2.3; FBW7 act: 0.4; MITF inh: -6.1

Results for O=[N+]([O-])c1ccc(-c2nc(C=Nc3ccc4c(c3)OCCO4)c(O)o2)cc1 ?
TEAD-YAP inh: -1.2; GPR151 ag: -0.8; FBW7 act: -0.2; MITF inh: 4.0

How did CCCCn1c(=O)[nH]c(=O)c2c1nc(-c1ccc(C)c([N+](=O)[O-])c1)n2CC do in these assays?
TEAD-YAP inh: -11.0; GPR151 ag: -0.2; FBW7 act: 0.5; MITF inh: 10.5

How did Cc1cccc(C(=O)NCc2nnc(SCC(=O)NCCc3ccccc3)n2C)c1 do in these assays?
TEAD-YAP inh: 10.5; GPR151 ag: -0.4; FBW7 act: 0.3; MITF inh: -13.4

Results for COc1ccc(C(=O)CC(Nc2ccc(F)cc2)c2ccc(Br)cc2)cc1 (stereo not given) ?
TEAD-YAP inh: -26.0; GPR151 ag: -2.0; FBW7 act: -0.1; MITF inh: 3.5

Results for COc1ccc(NC(=O)n2cc(C)cn2)cc1OC ?
TEAD-YAP inh: -0.6; GPR151 ag: 5.2*; FBW7 act: -0.2; MITF inh: 15.7; GPR151 conf act: 0.3; GPR119 counter: -10.0

What do the screens show for `COc1ccc(CN2CCSCC2)cc1OCc1ccccc1`?
TEAD-YAP inh: -2.3; GPR151 ag: 0.2; FBW7 act: -0.4; MITF inh: 15.4

How did COC(=O)C(NC(=O)c1ccc(Cl)cc1)(Nc1nc(C2CC2)cs1)C(F)(F)F (stereo not given) do in these assays?
TEAD-YAP inh: -3.8; GPR151 ag: 5.2*; FBW7 act: 0.7; MITF inh: 13.9; GPR151 conf act: 0.0; GPR119 counter: -5.8

What do the screens show for `CC(C)(C)OC(=O)NNC(=O)/C=C/c1cc(Br)ccc1F`?
TEAD-YAP inh: 2.8; GPR151 ag: 5.2*; FBW7 act: 0.1; MITF inh: 2.1; GPR151 conf act: 2.5; GPR119 counter: 7.6

What do the screens show for `CCc1ccccc1N(CC(=O)Nc1ccc(F)c(F)c1)S(C)(=O)=O`?
TEAD-YAP inh: -10.8; GPR151 ag: 6.7*; FBW7 act: -0.2; MITF inh: 1.1; GPR151 conf act: -0.2; GPR119 counter: -8.5

How did CC(C(=O)O)c1ccc(CC2CCCC2=O)cc1 (stereo not given) do in these assays?
TEAD-YAP inh: 4.4; GPR151 ag: 6.7*!; FBW7 act: 0.0; MITF inh: 4.5; GPR151 conf act: -0.1; GPR119 counter: 0.6

What do the screens show for `O=C(NCc1cccc(C(F)(F)F)c1)c1ccnc(N2CCN(Cc3ccc4c(c3)OCO4)CC2)c1`?
TEAD-YAP inh: 8.0; GPR151 ag: -0.3; FBW7 act: -0.1; MITF inh: -10.5

Results for N=C1/C(=C/c2ccc(-c3ccc(C(=O)O)cc3)o2)C(=O)N=C2SC(COc3ccccc3)=NN12 ?
TEAD-YAP inh: -3.7; GPR151 ag: -0.9; FBW7 act: -0.2; MITF inh: -3.1

How did CN(C(=O)C1CCCN(S(=O)(=O)c2cccs2)C1)C1CCCCC1 (stereo not given) do in these assays?
TEAD-YAP inh: 5.5; GPR151 ag: -1.2; FBW7 act: 0.0; MITF inh: 40.1

Results for CCOc1ccc(/C=N/NC(=O)c2cccs2)cc1 ?
TEAD-YAP inh: -40.5; GPR151 ag: -4.8; FBW7 act: 0.1; MITF inh: 2.8

How did O=C(CC1Sc2ccccc2NC1=O)NCc1ccc2c(c1)OCO2 (stereo not given) do in these assays?
TEAD-YAP inh: 2.4; GPR151 ag: 7.3*; FBW7 act: 0.0; MITF inh: 1.0; GPR151 conf act: -0.9; GPR119 counter: -10.6

How did COc1ccc2cc(C(=O)Nc3ccccc3C)c(=N)oc2c1 do in these assays?
TEAD-YAP inh: -40.1; GPR151 ag: 5.0*; FBW7 act: 0.1; MITF inh: 11.2; GPR151 conf act: 0.1; GPR119 counter: -7.2

What do the screens show for `CCCCC(=O)NC(=S)Nc1cc(C(=O)O)ccc1C`?
TEAD-YAP inh: 5.0; GPR151 ag: -0.8; FBW7 act: 0.3; MITF inh: 11.7

Results for Cc1noc(/C=C/c2cccs2)c1S(=O)(=O)N1CCCC(C(=O)N2CCCCC2)C1 (stereo not given) ?
TEAD-YAP inh: -1.9; GPR151 ag: 5.0*; FBW7 act: -0.1; MITF inh: 2.1; GPR151 conf act: 0.4; GPR119 counter: 5.2

Results for CC#CCN1C(=O)NC(CCc2ccccc2)(C2CCN(C(=O)C#CC)CC2)C1=O (stereo not given) ?
TEAD-YAP inh: 2.5; GPR151 ag: 7.0*; FBW7 act: 0.1; MITF inh: 9.0; GPR151 conf act: 0.3; GPR119 counter: 4.3
